The values that follow come from PubChem BioAssay AID686978 (National Center for Advancing Translational Sciences (NCATS), 2013).

“And” between values parts separate entries of the source, which are not always exact repeats. Equal values may be shown once. The campaign covered roughly 420,000 compounds. About 64,000 (15%) were called active. Another 27% or so got no clear call; they are omitted. These entries were drawn from the full list. Entries that show only a call come without a potency. A number with no mark means an inactive call. The call rests on the fitted dose curve; in most records, active means well fitted inhibition curve with a large enough effect; inconclusive means small, poorly fitted or top-dose-only effect; inactive means flat fitted curve, though single readings scatter.
Potency means the concentration at half of the fitted maximal effect.

This assay can be described thus: qHTS for Inhibitors of human tyrosyl-DNA phosphodiesterase 1 (TDP1): qHTS in cells in absence of CPT. Further: nearly all actives have a fitted effect of over 55% in size. To be noted: DT40 Tdp1-/- hTDP1 cells, no CPT, ATP luminescence, 48 h; activity change, negative = growth inhibition: at 46.2 µM (top of the series). In outline: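 No-CPT arm: Tdp1-/-;hTDP1 DT40 cells (400/well) plus compounds, incubated ≥48 hr at 37 °C. Readout CellTiter-Glo luminescence.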
Turning to `O=C(NCc1ccccc1)C1CNCC(C(=O)NCc2ccccc2)C1` (stereo unspecified), the Potency result is “inactive”.
On the same count and under the same terms, then `O=C(O)CCN(Cc1ccccc1)S(=O)(=O)c1c(Cl)cccc1Cl`, with “inactive”; and `CCN(CC)c1ccc(C2C(C(N)=O)=C(C)Nc3nc(SCc4ccccc4)nn32)cc1` (stereo unspecified), with “inactive”.
On the same count and under the same terms, next, `Oc1ccc(N2CCN(C(=S)NCc3ccccc3)CC2)cc1`: 13 µM (active); `COCCn1c(C)cc(C(=O)CN2c3cccc4cccc(c34)S2(=O)=O)c1C`: “inactive”.
On the same count and under the same terms, then `Cc1occc(=O)c1OCc1ccc(F)cc1`, with “inactive”; and `C#CCOCCOCCOCCNc1nc(N2CCN(C(=O)[C@H](CCCN=C(N)N)n3cc(C(N)[C@@H](C)CC)nn3)CC2)nc(N2CCN(C(=O)[C@H](CO)n3cc([C@@H](N)C(C)C)nn3)CC2)n1` (stereo partly specified), with “inactive”.
With `C/C=C(\C)C(=O)OC1C(OC(=O)C2(C)OC2C)c2cc3ccc(=O)oc3cc2OC1(C)C` (stereo unspecified), the activity change, negative = growth inhibition is -10.9% [at 9.04 µM].
For `O=C(COc1ccc(Cl)cc1Cl)NCCCNC(=O)c1cnccn1`, the Potency entry was “inactive”.
With `CC(=O)Nc1ccc(-c2cn3cccnc3n2)cc1`, the Potency entry is “inactive”.
The same measure, in the same setting: then `O=C(NC1CCCC1)C(c1ccc(N2CCOCC2)cc1)N(C(=O)c1ccco1)c1ccccc1F` (stereo unspecified), with “inactive”; and `CCOc1cccc(-c2nnc(SCC(=O)NC3CC3)n2C)c1`, with “inactive”.
Same read-out and setting: then `CCOC(=O)c1c(-c2ccc(C)cc2C)csc1NC(=O)CSc1nnnn1C`, with 20.6 µM (active).
`CCN(C(=O)Cn1c(=O)nc(-c2ccccc2)c2cc(Cl)ccc21)c1cccc(C)c1`: the Potency entry was “inactive”.
Still for that read-out and setting: then `CCOC(=O)C1CCCN(C(=O)c2ccc(N(C)C)cc2)CC1` (stereo unspecified), with “inactive”; and `Cc1ccc(S(=O)(=O)N2CCN(C)CC2)cc1`, with “inactive”; and `COc1ccc(S(=O)(=O)N2CCOCC2)cc1C(=O)Nc1nc2ccccc2s1`, with “inactive”.
On to `CC1CCCCN1Cc1c(O)ccc2c(=O)c(-c3cccc(Cl)c3)c(C(F)(F)F)oc12` (stereo unspecified), for which the Potency entry is “inactive”.
With `CN(C(=O)CN1CCN(c2cc(-c3ccc(OCc4ccccc4)cc3)ncn2)CC1)c1ccccc1`, the Potency is 18.4 µM (active).
The same measure, in the same setting: next, `O=C(NCCN1CCOCC1)[C@H](Cc1ccccc1)N1C(=O)c2ccccc2C1=O`: “inactive”; `Cc1ccc(NNC(=O)c2c(F)cccc2Cl)cc1Cl`: “inactive”.
On the same count and under the same terms, then `O=C(NCCN1CCOCC1)c1cccc(S(=O)(=O)Nc2ccc(F)cc2)c1`, with “inactive”; and `CN(C)CC(O)COc1ccc(C(C)(C)c2ccc(OCC(O)CN(C)C)cc2)cc1` (stereo unspecified), with 17.8 µM (active); and `COc1ccc(N2CCN(C(=O)c3cccs3)CC2)cc1`, with “inactive”.
Same read-out and setting: next, `O=C(O)c1cccc(N=NN2CCCCCC2)c1`: “inactive”; `Cc1cc(O)c(C(c2ccccc2)N2CCN(c3ccccc3F)CC2)c(=O)n1Cc1ccco1` (stereo unspecified): “inactive”; `CSc1ccc(NC(=O)/C=C/C(=O)O)cc1`: “inactive”.
Regarding `CCn1cc(C(=O)N[C@@H](C)C(=O)NCCO)c(=O)c2cc3c(cc21)OCO3`, the Potency entry was “inactive”.
Still for that read-out and setting: next, `CN(CC(=O)O)S(=O)(=O)c1ccc2oc3ccccc3c2c1`: “inactive”; `Cc1nc2c(-c3ccccc3)c(C)[nH]n2c(=O)c1Cl`: “inactive”.
For the compound `CCC(CC)C(=O)Nc1ccc(S(=O)(=O)Nc2nccs2)cc1`, the Potency result is “inactive”.
Turning to `O=S(N1CCCCCC1)C12CC3CC(CC(C3)C1)C2` (stereo unspecified), the Potency result was “inactive”.
Still for that read-out and setting: next, `O=C(NCCC1=CCCCC1)c1ccc(Cl)c([N+](=O)[O-])c1`: 16.4 µM (active); `O=C(CSc1nc2ccccc2[nH]1)c1cccs1`: “inactive”; `O=C(Nc1nsc(-c2ccccc2)n1)c1ccncc1`: “inactive”.
On the same count and under the same terms, next, `Cc1ccccc1C(=O)NC(=S)NC1CC1`: “inactive”.
For the compound `COc1ccc(S(=O)(=O)c2c[nH]c(=S)[nH]c2=O)cc1Cl`, the Potency result was “inactive”.
On to `COc1cc(NC(=O)c2cccnc2SC)cc(OC)c1`, for which the Potency result is “inactive”.
Regarding `CCc1cccc(NC(=O)COC(=O)C2CCN(c3ccc(C(F)(F)F)cn3)CC2)c1`, the Potency was 8.2 µM (active).
On the same count and under the same terms, then `COC(=O)c1ccc(C(=O)NC2CC(C)(C)Cc3c2cnn3-c2ccc(F)cc2)nc1` (stereo unspecified), with 3.66 µM (active); and `CC(=O)Nc1ccc(/C=N/NC(=O)c2cccs2)cc1`, with “inactive”; and `CC(C)c1nnc(NC(=O)C2CCCN2S(=O)(=O)c2ccc(Cl)cc2)s1` (stereo unspecified), with “inactive”.
The same measure, in the same setting: next, `Cc1ccc(NS(=O)(=O)c2ccc(N/N=C/c3ccccc3OCC(=O)O)c([N+](=O)[O-])c2)c(C)c1`: “inactive”; `COc1ccccc1C1C2=C(COC2=O)Nc2cc3c(cc21)OCO3` (stereo unspecified): “inactive”; `N#Cc1cccc(CN2CCC(=O)N([C@H](CO)c3ccccc3)CC2)c1`: “inactive”.
Still for that read-out and setting: then `CCn1c(SCC(=O)NCC2CCCO2)nc2cc(S(=O)(=O)N3CCCCC3)ccc21` (stereo unspecified), with “inactive”.
Regarding `COc1ccc(C(=O)N2CCCCC2c2cc(C(=O)Nc3ccc(F)c(Cl)c3)no2)cc1` (stereo unspecified), the Potency is 23.1 µM (active).
The same measure, in the same setting: next, `Cc1cc(C)n(CCNCc2c(C(=O)N3C[C@@H](C)O[C@@H](C)C3)nc3ccc(Cl)cn23)n1`: “inactive”; `CC(=O)NCC(=O)N(Cc1ccco1)C1(C(=O)NC2CCCC2)CCCCC1`: “inactive”; `Cc1ccc(-c2csc(-c3cc(C)on3)n2)cc1`: “inactive”.
Same read-out and setting: then `CCOC(=O)CCNC(=O)N1CCCC(C(=O)c2ccccc2SC)C1` (stereo unspecified), with “inactive”; and `CC(=O)N1CCN(S(=O)(=O)c2ccc(C)c([N+](=O)[O-])c2)C1C(C)C` (stereo unspecified), with “inactive”.
As to `Cc1ccc(-c2ccc(CN3C(C)C(=O)N(Cc4cn(CCC5OCCCO5)nn4)CCS3(=O)=O)cc2)cc1` (stereo unspecified), the Potency is 23.1 µM (active).
Still for that read-out and setting: next, `COc1ccc(NC(=O)C2CCC(CNc3c(N4CCCCC4)c(=O)c3=O)CC2)c(OC)c1` (stereo unspecified): “inactive”.
Take `O=C(O)C1CCCN1c1nc(Cl)ccc1[N+](=O)[O-]` (stereo unspecified): the Potency result was “inactive”.
Same read-out and setting: next, `Cc1ccc(NC(=O)c2ccco2)cc1`: “inactive”; `OCC1(CO)CC2(C1)CC(CO)(CO)C2`: “inactive”.
In the case of `CCc1ccc(Nc2nn3c(=O)c4cc5c(cc4nc3s2)OCO5)cc1`, the Potency result was “inactive”.
Still for that read-out and setting: then `Cc1c(S(=O)(=O)NC(C)c2ccccc2)c(=O)n(C)c(=O)n1C` (stereo unspecified), with “inactive”.
On the same count and under the same terms, next, `CCn1c(SCC(=O)NC2CC2)nnc1-c1ccccc1OC`: “inactive”; `COc1cc(OC)cc(C2=Cc3ccccc3C(CC(=O)c3ccco3)N2c2ccc(-c3cnc(OC)nc3)cc2)c1` (stereo unspecified): “inactive”.
As for `COc1ccc(C(=O)NNC(=S)NC(=O)c2ccccc2[N+](=O)[O-])cc1`, the Potency was 23.1 µM (active).
On the same count and under the same terms, then `CC1(C)CC(=O)c2cc(OCC(=O)NCC3CCCO3)ccc2O1` (stereo unspecified), with “inactive”; and `COc1ccc(N2C(=O)C3CCCN3C2c2cc(OC)c(OC)cc2OC)cc1` (stereo unspecified), with “inactive”; and `O=C(CCn1c(=S)[nH]c2ccccc2c1=O)NCCCN1CCCC1=O`, with “inactive”.
`COc1ccc(NS(=O)(=O)c2cc(NC(=O)c3ccc(S(=O)(=O)N(C)C)cc3)ccc2N2CCOCC2)cc1`: the Potency entry is “inactive”.
On the same count and under the same terms, next, `O=C(CN1CCN(c2nc(-c3ccccc3)cs2)CC1)NCc1ccc2c(c1)OCO2`: “inactive”; `COC(=O)Cn1c(O)c(N=NC(=O)OC)c2ccccc21`: “inactive”.
As for `Cc1ccc(Cl)cc1NC(=O)CCC(=O)N1CC(C)Sc2ccccc21` (stereo unspecified), the Potency is 18.4 µM (active).
Still for that read-out and setting: next, `Cc1cccc(-c2ncc(CN3CCC(CO)(CCCc4ccccc4)CC3)cn2)c1`: 23.1 µM (active).
Still for that read-out and setting: next, `O=C(c1ccccn1)c1ncc(C(F)(F)F)cc1Cl`: “inactive”; `Cc1ccc(-c2nn(-c3ccccc3)cc2C(=O)NC2CCC(O)CC2)cc1` (stereo unspecified): “inactive”.
On the same count and under the same terms, next, `COc1ccc(C)c(Cn2c(-c3nonc3N)nc3ccccc32)c1`: 2.31 µM (active); `Cc1cc(OC(C)C(=O)Nc2ccc(S(=O)(=O)Nc3onc(C)c3C)cc2)cc(C)c1Cl` (stereo unspecified): “inactive”.
Consider `Cc1noc(C)c1NC(=O)Nc1ccc2c(c1)C(=O)N([C@H](C)CO)C[C@H](C)[C@@H](CN(C)C(=O)Nc1ccc(C(F)(F)F)cc1)O2`, for which the Potency entry is “inactive”.
Same read-out and setting: next, `COc1ccccc1OCCNC(=O)C(CCSC)NC(=O)COc1ccccc1` (stereo unspecified): “inactive”; `O=C1CC(Cc2ccc(Cl)cc2)C(=O)N1c1cc(Cl)ccn1` (stereo unspecified): “inactive”.
Regarding `Cc1cc(=O)oc2cc(OC(C)C(=O)Nc3ccc(N4CCOCC4)cc3)ccc12` (stereo unspecified), the Potency result is “inactive”.
The same measure, in the same setting: then `COc1cccc(N2CC(C(=O)NCc3n[nH]c(=O)c4ccccc34)CC2=O)c1` (stereo unspecified), with “inactive”; and `CCCCC(=O)Nc1ccccc1N1CCN(c2ccc(F)cc2)CC1`, with 16.4 µM (active).
On the same count and under the same terms, then `O=C(NCCOCc1ccc(Cl)cc1)c1ncn[nH]1`, with “inactive”.
On the same count and under the same terms, then `COCCn1c(C)cc(C(=O)CSc2ncnc3sc4c(c23)CCC4)c1C`, with “inactive”.
Consider `COc1cc2c(cc1OC)CN(CC(=O)Nc1ccc(F)cc1)CC2`, for which the Potency result is “inactive”.
The same measure, in the same setting: then `C[n+]1ccc(/C=C/c2c[nH]c3ccccc23)cc1`, with 0.651 µM (active); and `O=C(O)CSCc1ccc(C(=O)O)o1`, with “inactive”; and `O=[N+]([O-])c1ccccc1OCCCCN1CCCCC1`, with “inactive”.
For the compound `CCCn1nc(C(=O)N2CCCc3ccccc32)c2ccccc2c1=O`, the Potency was 18.4 µM (active).
The same measure, in the same setting: next, `Nc1scc(-c2ccncc2)c1Cl`: “inactive”; `COCCNC(=O)c1cc2c(Br)ccc(Br)c2nc1N`: “inactive”.
The same measure, in the same setting: next, `CCN(CC)S(=O)(=O)c1ccc2[nH]c(=O)cc(C(=O)N(C)C3CCS(=O)(=O)C3)c2c1` (stereo unspecified): “inactive”; `CSCCC(NC(=O)COc1ccccc1)C(=O)OCC(=O)c1cc2ccccc2o1` (stereo unspecified): “inactive”.
Consider `Cn1cnnc1Sc1ccc(S(C)(=O)=O)cc1[N+](=O)[O-]`, for which the Potency entry is “inactive”.
On to `CC(C)c1nnc(NC(=O)COC(=O)/C=C/c2ccc([N+](=O)[O-])cc2)s1`, for which the Potency result was “inactive”.
Same read-out and setting: next, `N/C(Cc1ccc([N+](=O)[O-])cc1)=N\OC(=O)COc1ccc2ccccc2c1`: “inactive”.
On the same count and under the same terms, then `O=C(O)c1cnn2c(C(F)(F)F)cc(-c3ccccc3)nc12`, with “inactive”; and `COc1ccc(C2/C(=C(/O)c3ccccc3)C(=O)C(=O)N2c2ncccn2)cc1OC` (stereo unspecified), with “inactive”.
The same measure, in the same setting: next, `CC(=O)Oc1ccc(OC(C)=O)c2c1C1C=CC2CC1`: 16.4 µM (active); `Cc1cccc(OP(=O)(Nc2c(C)n(C)n(-c3ccccc3)c2=O)Oc2cccc(C)c2)c1`: “inactive”.
Regarding `CCn1c(C)c(C)c2cc(C(=O)N3CCN(c4cccc(C)c4C)CC3)ccc21`, the Potency was 23.1 µM (active) and 20.6 µM (active).
Consider `C#CCOCCOCCOCCNc1nc(N2CCN(C(=O)CCCCCCCCCCNC(=O)[C@H]([C@@H](C)CC)n3cc(CCCCN=C(N)N)nn3)CC2)nc(N2CCN(C(=O)CCCCCCCCCCNC(=O)[C@H](CO)n3cc(CCCSC)nn3)CC2)n1`, for which the Potency was 8.2 µM (active).
On the same count and under the same terms, next, `COc1cc(/C=C(/NC(=O)c2ccccc2)C(=O)Nc2cccc(O)c2)c([N+](=O)[O-])cc1OC`: “inactive”; `CN(C(=O)CC1C(=O)NCCN1Cc1ccc2ccccc2c1)C1CCOCC1` (stereo unspecified): “inactive”; `COc1ccc(SCc2noc(C(=O)NCC3CCCO3)c2C(=O)O)cc1` (stereo unspecified): “inactive”.
Regarding `COc1ccc(C(=O)CN2C(=O)NC(C)(c3ccc(C)cc3)C2=O)cc1OC` (stereo unspecified), the Potency result was “inactive”.
The same measure, in the same setting: then `CC(Sc1nc2c([nH]c3ccccc32)c(=O)n1C)c1ccccc1` (stereo unspecified), with 18.4 µM (active).
On the same count and under the same terms, next, `CCc1cccc(NC(=O)CCC(=O)O)c1`: “inactive”.
